Assay outcomes deposited in PubChem BioAssay by The Scripps Research Institute Molecular Screening Center.
Only some compounds are listed: those with a hit (about 3.4% of all), similar ones and a draw of the others.
FBW7 activator: human FBW7 E3 ligase activation, primary screen | Q969H0 | AlphaScreen FBW7–phospho-cyclin E peptide binding, activator screen | normalized activity (activation), % at 26.1 µM | actives 0.13% (n = 650,000) | AID 1259310; in the data active = normalized activity above about 1.9%;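 note: purified mutant Fbw7 with reduced substrate affinity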
GPR151 activ: activates the human receptor GPR151. AID 1508602. actives 1% (n = 650,000). PathHunter beta-arrestin GPR151 cells, luminescence. activation, % at 11.2 µM; in the data active = activation above about 4.9%
TEAD-YAP block: TEAD-YAP interaction inhibition | actives 1.4% (n = 640,000) | HEK-TIYL cells, TEAD-Gal4/YAP UAS-luciferase luminescence | inhibition, % at 9.12 µM; in the data active = inhibition above about 32%
MITF primary: blocks human microphthalmia-associated transcription factor. AlphaScreen MITF homodimerization, bead proximity signal. inhibition, % at 2.6 µM. actives 0.91% (n = 650,000). AID 1259374; in the data active = inhibition above about 50%
Numbers stand for hits; . = inactive.

SMILES	FBW7 activator	GPR151 activ	TEAD-YAP block	MITF primary
OCC#CCSc1ncnn1-c1ccccc1	7.2	.	.	.
FC(F)(F)c1cccc(CNc2nc(Nc3nccc4ccccc34)nc3c2ncn3-c2ccsc2)c1	.	.	32	.
NC(=S)N1N=CCC1(O)C(F)(F)F (configuration not stated)	.	.	53	.
CCOc1ccc2c(c1)C(C)=CC(C)(C)N2S(=O)(=O)c1ccc(Br)cc1	.	.	61	.
CSc1ccccc1C(=O)Nc1nc(-c2ccccn2)cs1	.	.	.	.
COCc1ccc(CN2CCCC(CNC(=O)c3ccc(-c4ccccc4)cc3)C2)o1 (configuration not stated)	.	.	.	.
COc1ccc(S(=O)(=O)Oc2cc(C=O)ccc2OC)cc1	.	.	50	.
COCC(=O)N/N=C(\C)CC(=O)NCc1ccc(OC)cc1	2.1	.	.	.
CCC1CN(CC(=O)N2CCC(C(O)c3cccs3)CC2)Cc2cc(OC)ccc2O1 (configuration not stated)	.	.	.	.
N[C@H]1CC[C@@H](C(=O)Nc2ccc3cnccc3c2)C1	.	.	36	.
Cc1ccc(S(=O)(=O)N2CCN(CCNC(=O)CC(C)C)CC2)cc1	.	.	.	.
COc1cc2c(cc1OC)C(Nc1nccs1)=NC(C)(C)C2	.	.	.	.
CCOC(=O)c1c(NC(=S)NC2CCCCC2)sc2c1CCCCC2	.	.	.	.
O=C(CNC(=O)c1ccc(Cl)cc1)N/N=C/c1ccc2c(c1)OCO2	.	.	.	.
CCOC(=O)c1ccc(Nc2cc(OC)c([N+](=O)[O-])nc2[N+](=O)[O-])cc1	.	.	67	.
COCCNC(=O)c1cc2c(=O)n3cccc(C)c3nc2n1C	.	.	.	.
CS(=O)(=O)N1N=C(c2ccc(Br)cc2)CC1c1cc2ccccc2nc1Cl (configuration not stated)	.	.	.	.
O=C(c1cc(-c2ccc(O)cc2)on1)N1CCCCCC1	.	.	50	.
O=C(Nc1cccc(O)c1)c1cc(-c2ccc(F)cc2)on1	.	.	89	.
Cc1cc2cc(CN(Cc3cccnc3)C(=O)C3CCC3)c3nnnn3c2cc1C	.	.	.	.
O=[N+]([O-])c1ccc(S(=O)(=O)NCCc2cn3ccsc3n2)cc1	.	.	.	.
Cc1ccc(C(=O)Nc2cc(-c3nc4cccnc4s3)ccc2C)cc1	.	.	.	.
O=C1NC(=Nc2ccc(O)cc2)S/C1=C/c1cccs1	.	.	.	.
O=C(NCCc1ccccc1)N1CCC(c2nnc(C3CC3)s2)CC1	2.6	.	.	.
Cc1ccc(NC2=NCC(=O)N2C2CCCC2)cc1	.	.	56	.
SMILES	FBW7 activator	GPR151 activ	TEAD-YAP block	MITF primary
Cc1ncc2c(NCCc3ccccc3)nc3ccccc3n12	.	.	.	.
CC1CCC(C(C)C)C(OC(=O)c2cc([N+](=O)[O-])ccc2Cl)C1 (configuration not stated)	5.5	.	.	.
CC(=O)Nc1cccc(Oc2ccc3c(c2)C(=O)N(c2cccc(OC(C)=O)c2)C3=O)c1	.	.	46	.
Cc1ncn(-c2ccc(Nc3nccc(Nc4cccnc4)n3)cc2)n1	.	.	.	.
COc1ccc(-c2noc(CCC(=O)Nc3ccc(C)cc3)n2)cc1	.	.	.	.
Cc1ccccc1-n1[nH]c(C)c(/C=N/NC(=O)C(=O)N/N=C/c2c(C)[nH]n(-c3ccccc3C)c2=O)c1=O	.	.	.	52
O=C1CCCC2=C1C(c1cc([N+](=O)[O-])ccc1O)C1C(=O)c3ccccc3C1=N2 (configuration not stated)	.	.	.	.
CCOC(=O)c1sc(NC(=O)c2cc([N+](=O)[O-])ccc2Cl)nc1-c1ccccc1	.	.	39	.
Cc1nc2c(C(=O)NCc3ccccn3)cnn2c(C)c1Cc1ccccc1F	.	.	.	.
COc1cccc(N2CC(NC(=O)N3CCN(c4ccc(C(C)=O)cc4)CC3)CC2=O)c1 (configuration not stated)	.	.	.	.
O=C(Nc1ccc2[nH]ncc2c1)c1cc(O[C@H]2CCNC2)ccn1	.	.	43.1	.
O=C(N/N=C/c1cccnc1)C12CC3CC(CC(C3)C1)C2	.	.	.	.
CCOC(=O)c1c(NC(=O)CSc2nnc(CNC(=O)COc3ccccc3)n2Cc2ccccc2)sc2c1CCC2	.	.	.	.
